Structures are written as SMILES. This is part of a sample that, as a whole, favours compounds with a hit. Of some 83,000 tested, about 20% had one in any assay.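 Cells were grown in 96-well plates and exposed to the test compound at a single concentration for 48 hours; results are reported as percent growth, with values below 10 considered active.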 Values without a mark were called inactive. Active and inactive are the calls of the source.

The test deals with NCI-H460 lung. Put plainly: NCI-60 one-dose screen, 48 h (100 = growth as untreated, 0 = no growth, -100 = all killed). The conditions noted are these: 10 µM.
Consider `N=c1nc(N)ncn1-c1ccccc1`, for which the growth is 106%. With `COc1ccc(-c2nnc(-c3c(-c4ccccc4)nc4ncccn34)o2)cc1OC` the figure was 107%; with `Nc1ncn([C@@H]2O[C@H](CO)[C@@H](O)[C@H]2O)c(=O)n1`, -1.73% (active). On to `CCOC(=O)CCC(NC(=O)c1ccc(N)cc1)C(=O)OCC` (centres undefined), for which the growth is 118%.

With `CC(=O)N(C)c1ccc(Nc2ccc(Nc3ccc(N(C)C(C)=O)cc3)c3c2C(=O)c2ccccc2C3=O)cc1`, the growth was 64.9%. With `COc1ccc(-c2nc3sccn3c2-c2nc3c([nH]2)C(=O)c2ccccc2C3=O)cc1` the figure was 91.3%; with `COc1ccc2c(c1)C(=O)c1c-2c(OCCN(C)C)nc2cc(OC)c(OC)cc12`, 36.6%; with `COc1cc(/C=C\c2cc(OC)c(OC)c(OC)c2)cc(NS(=O)(=O)c2ccc(Cl)cc2)c1OC`, 13.8%. On to `C=C(C(=O)c1ccccc1)C(NC(C)(C)C)c1ccccc1` (centres undefined), for which the growth is 26.9%. With `O=C1/C(=C/c2ccc(Cl)cc2)SC(=Nc2ccc(Cl)cc2)N1Cc1nc2ccccc2[nH]1` the figure was 85.3%; with `CC12O[C@H](C[C@@H](OC(=O)c3ccccc3)[C@H]1O)n1c3ccccc3c3c4c(c5c6ccccc6n2c5c31)C(=O)NC4=O`, 79.6%; with `COc1ccc(Oc2nc(NC3CCCC3)nc(Sc3ccc(OC)cc3)n2)cc1`, 47.7%. Turning to `COc1cc(-c2cc(/C=C/C(=O)c3ccc4c(c3)OCO4)[nH]n2)cc(OC)c1OC`, the growth was 68.6%. The value for `CCN(CC)CCOc1nc2cc(OC)c(OC)cc2c2c1-c1ccc(OC)cc1C2=O` was 25.6%.

Values taken from PubChem BioAssay (NCI).
